The text below walks through data of PMC5540273 (PLoS ONE, 2017).

Conditions in all cases: concentration: 1 μM, replicates: in singlicate; n = 1
Assay [1] concerns RPS6KA4(Kin.Dom.1-N-terminal).
The subject of assay [2] is RPS6KA4(Kin.Dom.2-C-terminal).
Assay [3] deals with RPS6KA5(Kin.Dom.1-N-terminal).
Assay [4] relates to RPS6KA5(Kin.Dom.2-C-terminal).
For assay [5], the system named is T1, RSK1(Kin.Dom.1-N-terminal).
T1 construct: gene RPS6KA1

Assay [6] has as its system T2, RSK1(Kin.Dom.2-C-terminal).
T2 construct: gene RPS6KA1

For assay [7], the system named is T3, RSK2(Kin.Dom.1-N-terminal).
T3 construct: gene RPS6KA3

The subject of assay [8] is T4, RSK2(Kin.Dom.2-C-terminal).
T4 construct: gene RPS6KA3

Assay [9] relates to T5, RSK3(Kin.Dom.1-N-terminal).
T5 construct: gene RPS6KA2

Assay [10] concerns T6, RSK3(Kin.Dom.2-C-terminal).
T6 construct: gene RPS6KA2
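Also: KINOMEscan kinase panel screen.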

Take `Cc1ccc(O)cc1Nc1ccnc2cc(-c3ccc(CN4CCCCC4)o3)ccc12` [GW557777]: the “%Inh” value turned out to be 0% in assay [1]; 9% in assay [2]; 0% in assay [3]; 10% in [4]; 0% in [5]; 90.7% in assay [6]. Besides, the “%Inh” value came out at 0% in [7], 40% in [8], 1% in assay [9] and 29% in [10].

Turning to `c1ccc(Oc2ccc(Nc3ccnc4cc(-c5ccc(CN6CCCCC6)o5)ccc34)cc2)nc1` [GW567143], the “%Inh” value in assay [1] is 13%; in assay [2], 0%; in assay [3], 0%; in assay [4], 0%; in [5] it was 22%; in [6], 0%. Moreover, the “%Inh” value is 0% in [7], 20% in [8], 3% in assay [9] and 0% in [10].

For the compound `CCNc1nccc(-c2c(-c3ccc(F)cc3)ncn2C2CCN(C)CC2)n1`, the “%Inh” value in assay [1] was 0%; in assay [2], 0%; in assay [3], 0%; in assay [4], 8%; in assay [5], 5%; in assay [6], 50%. Also, the “%Inh” value in assay [7] came to 9%; in assay [8] it was 15%; in assay [9], 6%; in assay [10], 10%.

Turning to `COc1ccc(C)c(Nc2ccnc(Nc3ccc(-c4cnc[nH]4)cc3)n2)c1.Cl` [GW784041], the “%Inh” value in assay [1] is given as 26%; in assay [2], 5%; in assay [3], 8%; in assay [4], 10%; in assay [5], 0%; in assay [6], 1%. In addition, the “%Inh” value in [7] was 0%; in assay [8] it was 3%; in [9], 1%; in assay [10], 6%.

As to `CN(C)CCNS(=O)(=O)c1ccc(-c2ccnc3[nH]ccc23)cc1` [GSK977620], the “%Inh” value is 30% in assay [1]; 73% in [2]; 44% in [3]; 68% in assay [4]; 30% in assay [5]; 31% in assay [6]. In addition, the “%Inh” value in assay [7] was 60%; in assay [8], 9%; in [9], 32%; in assay [10], 21%.

As for `Cc1ccc(C)c(NC(=O)Nc2ccc(C)c(-c3ccc(C(=O)Nc4ccncc4)cc3)c2)c1` [GSK1398473], the “%Inh” value is 37% in assay [1]; 0% in [2]; 4% in assay [3]; 14% in assay [4]; 0% in [5]; 0% in assay [6]. Further, the “%Inh” value is recorded as 37% in assay [7], 18% in [8], 27% in assay [9] and 3% in assay [10].

Turning to `Cl.O=C(Nc1ccc(Oc2ccc3[nH]c(NC(=O)c4ccco4)nc3c2)cc1)Nc1cc(C(F)(F)F)ccc1F` [GW683134], the “%Inh” value was 16% in assay [1]; 0% in assay [2]; 14% in assay [3]; 6% in assay [4]; 0% in assay [5]; 16% in assay [6]. Also, the “%Inh” value in assay [7] was found to be 3%; in [8], 3%; in [9], 54%; in [10], 9%.

As to `CCn1cnc2c(NCc3ccccc3)ncnc21` [SKF-96418], the “%Inh” value in [1] amounted to 13%; in assay [2], 0%; in [3] it was 11%; in assay [4], 0%; in [5] it was 0%; in assay [6], 0%. Also, the “%Inh” value in [7] was found to be 30%; in assay [8] it was 0%; in assay [9], 0%; in [10] it was 0%.

As to `COc1cccc(CC(=O)N2CCc3cc(-c4cn(C)c5ncnc(N)c45)ccc32)c1` [GSK2608899], the “%Inh” value in assay [1] was found to be 28%; in assay [2], 0%; in assay [3], 1%; in assay [4] it was 11%; in assay [5], 21%; in assay [6], 27%. The “%Inh” value was determined as 16% in assay [7], 17% in assay [8], 22% in [9] and 20% in [10].
